# Assay outcomes from PubChem.
# CHT block: inhibitors of human choline transporter CHT | AID 488975 | CHT-expressing cells, membrane potential dye, choline response; hits give low values | B-score at 10 µM | hit rate 0.86% among 310,000;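 active = B-score over 3 SD under the library average, and starting fluorescence ratio not unusually high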;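 note: choline stimulus applied at its EC90 after an EC20 pre-addition; B-score computed on integrated fluorescence ratio after choline addition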
# CHT PAM: allosterically activates the human high affinity choline transporter; CHT-expressing cells, membrane potential dye, choline EC20; hits give high values; LV-AA mutant CHT in HEK293 cells; B-score at 10 µM; hit rate 0.49% among 310,000;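 active = initial fluorescence not abnormally high and integrated response B-score, plate-corrected, over 3 SD above library mean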
# Rce1 inh: inhibitors of yeast Ras-converting enzyme; Q03530; yeast membranes, quenched prenylated peptide cleavage fluorescence; calls only; hit rate 0.27% among 290,000;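 active = fall in fluorescence gain of 50% or more versus controls, with final raw signal at or below 3038400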;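 note: plate controls were neutral control wells for no effect and wells lacking membranes for full effect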
# Kir21 block: inhibitors of mouse Kir2.1 inward-rectifier potassium channel. P35561. HEK293-Kir2.1, FluxOR thallium flux fluorescence; hits give low values. B-score at 10 µM. hit rate 0.85% among 310,000. AID 1672;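 active = fluorescence ratio B-score at or below minus 3 SD of library scores, with starting-brightness B-score within 2 SD, cut at about -4.2 in these data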;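 note: channel flux triggered by added potassium and thallium sulfate stimulus; B-score of peak minus minimum fluorescence over baseline after thallium stimulus; more negative B-score means stronger Kir2.1 block with less thallium influx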
# Target sequence (P35561 whole entry, looked up): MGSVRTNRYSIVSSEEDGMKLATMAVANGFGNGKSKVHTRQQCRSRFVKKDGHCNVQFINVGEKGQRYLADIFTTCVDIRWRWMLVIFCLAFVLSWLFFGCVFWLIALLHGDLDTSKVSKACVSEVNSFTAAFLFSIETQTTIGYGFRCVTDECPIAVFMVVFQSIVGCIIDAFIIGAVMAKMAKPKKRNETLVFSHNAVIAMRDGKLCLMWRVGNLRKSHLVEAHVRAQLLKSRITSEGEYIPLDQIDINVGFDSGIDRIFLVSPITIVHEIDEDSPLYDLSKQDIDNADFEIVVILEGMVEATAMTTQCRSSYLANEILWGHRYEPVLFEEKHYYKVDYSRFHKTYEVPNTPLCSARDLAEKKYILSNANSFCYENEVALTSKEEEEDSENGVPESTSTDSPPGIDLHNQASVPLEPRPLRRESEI
# ANO1 activ: activators or potentiators of mouse TMEM16A chloride channel; HEK293 TMEM16A/YFP-H148Q/I152L, iodide quench fluorescence; hits give low values; B-score at 10 µM; hit rate 0.3% among 340,000; AID 623877;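 active = fluorescence-ratio B-score plate-corrected deviation score at least 3 library SD below zero, with starting fluorescence score within 5 deviations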;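 note: channel opened by trigger with iodide after compound preincubation; score built on the fluorescence ratio of max minus min over baseline; more negative score means more quench and so TMEM16A activation or potentiation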
# ANO1 block: mouse TMEM16A channel inhibition, primary screen | HEK293 TMEM16A/YFP iodide influx fluorescence, ionomycin | normalized B-score (activity score, 25-100; higher = stronger inhibition) at 10 µM | hit rate 1.2% among 310,000 | AID 588511;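 active = ratio plate-corrected score three or more library SD toward inhibition, starting fluorescence score within five deviations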;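 note: score derived from kinetic fluorescence span divided by baseline fluorescence per well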
# CHT activ conf: confirmation of human choline transporter (CHT) activators. shares compounds with CHT PAM. CHT-expressing cells, membrane potential dye fluorescence (FDSS); % of choline EC20–EC90 response window; HEK293 expressing CHT LV-AA mutant; choline added at its EC20. activation, % at 10 µM. hit rate 91% among 2,500;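 active = primary screen active, with duplicate mean activation above negative control mean plus 3 SD, cut at about 11% in these data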
# HEK293 MP dye: counter-screen for CHT activators: effect in parental HEK293 cells | shares compounds with CHT PAM | membrane potential dye fluorescence (FDSS); measured after EC20 choline addition | ratio readout change at 10 µM, hits read low | hit rate 62% among 2,500;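 active = duplicate-averaged ratio beyond 3 SD from buffer wells, up or down, though filed actives are nearly all decreases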
# An asterisk follows results filed as active; i = inactive; nt = not tested or not shown; + = active, no number. In the library only some 3.2% were active in any assay of this set; here they are far more common.
SMILES,CHT block,CHT PAM,Rce1 inh,Kir21 block,ANO1 activ,ANO1 block,CHT activ conf,HEK293 MP dye
Cc1ccc(-c2nn(C)c(=O)c3ccccc23)cc1CN1CCCCC1,i,8.7*,i,1.5,i,i,27*,-52*
COC(=O)CN1CCN(C(c2ccccc2)c2ccccc2)CC1,i,i,i,-0.77,i,i,nt,nt
Cc1nn(S(=O)(=O)c2ccccc2)c(C)c1Sc1ccc([N+](=O)[O-])cc1,i,8*,i,0.23,i,25*,29*,i
CCOc1ccc(C(C(=O)NC2CCCC2)N(Cc2ccccc2)C(=O)c2nsc(Cl)c2Cl)cc1 (configuration not stated),i,i,i,-0.6,i,i,1,i
C#CCCc1ccccc1/C=[N+](/C)[O-],nt,nt,nt,nt,i,nt,nt,nt
CCCCCCCCCCOC(=O)Cn1c(COc2cccc(C)c2)[n+](C)c2ccccc21,i,i,i,-13*,i,100*,7,-41*
CCOC(=O)c1c(C)n(C)c2ccc(OC)c(NC(=O)CCN3CCC(Cc4ccccc4)CC3)c12,i,i,i,1,i,i,7,i
Cc1cccc(C)c1NC(=O)CN(C)C(=O)Cc1cccc(C(F)(F)F)c1,i,i,i,-0.49,i,i,nt,nt
COc1ccc(-c2nc(C#N)c(NCCCN3CCOCC3)o2)cc1,i,i,i,-0.35,i,i,24*,-21*
CC(C)N=C(N)N=C(N)Nc1ccc(Cl)cc1,i,i,nt,nt,i,i,nt,nt
CCC(Sc1nc2cc(OC)c(OC)cc2c(=O)n1Cc1ccc(OC)cc1)C(=O)NCCOC (configuration not stated),i,6.6*,i,0.78,i,i,4,i
CCN1CCN(C(=O)c2cc(-c3cccnc3)nc3ccc(Br)cc23)CC1,i,6.6*,i,-2,i,i,54*,-44*
N#Cc1c(N2C(=O)Nc3ccccc3N2O)sc2c1CCCC2,i,i,i,-0.15,i,i,nt,nt
COc1cc(C(C)=O)ccc1OCC(O)CNCC(O)c1ccccc1 (configuration not stated),i,i,i,-1,nt,i,nt,nt
Cc1cc(C)n2nc(C(=O)N/N=C/c3ccco3)nc2n1,i,7*,i,-1.3,i,i,59*,-60*
Cc1cc(C)nc(NC(N)=NC(C)c2ccccc2)n1 (configuration not stated),i,6.3*,i,-0.01,nt,i,45*,-34*
Cc1c(OC(C)C(=O)NC2CC(C)(C)NC(C)(C)C2)ccc2c3c(c(=O)oc12)CCC3 (configuration not stated),i,6.7*,i,0.04,i,i,43*,-52*
COc1cccc(C(=O)NCC(c2ccco2)N2CCc3ccccc3C2)c1 (configuration not stated),i,i,i,0.14,i,i,nt,nt
CCN(CC)C(=O)CSc1nnc2nnc3cc(OC)ccc3n12,i,i,i,-5,i,i,nt,nt
COc1ccccc1-n1cnc2cc(NCc3cccs3)ccc21,i,7*,i,-0.18,i,i,59*,i
Cc1cc2ncn(-c3ncccc3[N+](=O)[O-])c2cc1C,i,i,i,2.8,i,i,nt,nt
Cc1ccc(S(=O)(=O)N(Cc2ccc(C(F)(F)F)cc2)C(=O)N2CCN(C)CC2)cc1,i,i,i,-1.1,i,i,nt,nt
CC(NC(=O)C1CCN(C(=O)Nc2ccccc2)CC1)c1ccccc1 (configuration not stated),i,i,i,0.4,i,i,0,i
CC(NC(=O)COC(=O)Cc1ccsc1)c1ccccc1 (configuration not stated),i,6.4*,i,-1.9,i,i,-7,i
N=c1c2c(n(Cc3ccc(F)cc3)c3c1CCC3)CCC2,i,7.1*,i,0.58,i,i,49*,-50*
SMILES,CHT block,CHT PAM,Rce1 inh,Kir21 block,ANO1 activ,ANO1 block,CHT activ conf,HEK293 MP dye
COc1ccc(C(N)c2nccc3cc(OC)c(OC)cc23)cc1OC (configuration not stated),i,7.3*,i,0.36,i,i,53*,-41*
CCC(=O)Nc1ccccc1C(=O)OC(c1ccccc1)c1ccccc1,i,7.3*,i,-0.51,i,i,27*,i
CCn1cc(C(=O)NCCCN(C)C)c(=O)c2cc(F)c(N3CCN(C)CC3)cc21,i,i,i,0.02,i,i,30*,i
CC(OC(=O)c1ccccc1)C(=O)NCCC1=CCCCC1 (configuration not stated),i,i,i,-3.2,i,i,nt,nt
CC1COc2c(N3CCN(C)CC3)c(F)cc3c(=O)c(C(=O)O)cn1c23 (configuration not stated),i,8.7*,+,0.74,i,i,44*,-44*
CCOc1ccc(Nc2cc(C)nc3ccc(C)cc23)cc1,i,i,i,-1.9,i,i,35*,-47*
CC(C)c1ccc(C2OCC(C)([N+](=O)[O-])CO2)cc1 (configuration not stated),nt,nt,nt,nt,i,nt,nt,nt
O=S(=O)(Nc1ccc(Cl)cc1)c1ccc(N2CCOCC2)c(NC(=S)NC2CC2)c1,i,i,i,0.71,i,i,nt,nt
O=C(CCC1CCCN(C(=O)c2ccoc2)C1)NCc1ccccc1F (configuration not stated),i,i,i,0.83,i,i,nt,nt
CN(C)CCN(Cc1ccccc1)S(=O)(=O)c1ccc2c(c1)n(C)c(=O)c(=O)n2C,i,12*,i,-2.6,i,i,74*,-81*
COc1ccc(N2C(=O)CSC2c2cccc(F)c2)cc1 (configuration not stated),i,i,i,1.2,i,i,nt,nt
CC(Oc1ccccc1Cl)C(=O)Nc1ccccc1C(=O)N1CCOCC1 (configuration not stated),i,i,i,-1.2,i,i,nt,nt
CCOc1ccccc1OCCCC(=O)Nc1cc(S(=O)(=O)N2CCOCC2)ccc1OC,nt,nt,nt,nt,i,nt,nt,nt
COc1ccc2c(c1)c(C)cc[n+]2Cc1ccccc1,i,6.7*,i,0.08,i,i,74*,-67*
CCOc1ccc(-n2cnnn2)cc1S(=O)(=O)NCCc1ccc(OC)c(OC)c1,i,i,i,-0.03,i,i,nt,nt
